Targets with a hit are over-represented here; the source holds about 8,800 in all. About 0.5% of all pairs of compound and target were hits.
Experiments:
Assay in all cases: log2 fold change, soluble protein after heating vs DMSO (PISA); higher = thermal stabilisation; K562 lysate, 10 uM; active = over 0.2 and 3.5 SD of the protein, either way, in both replicates (recomputed)
[1] = compound: C1=CC=C(C=C1)[C@H](COC2=CC3=C(C=C2)NC(=O)N3)NC(=O)C4=CC=CN(C4=O)CC5=CC(=C(C=C5)F)F
Summary of the method: (§1)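 Log-two fold change in thermal stability relative to solvent controls is reported from duplicates. For each sample, crude K562 extract from dounce-homogenised pellets in PBS pH 7.4 with 1 mM MgCl2, at 1 mg/mL protein, was treated with 10 μM compound for 30 min. Aliquots heated for 3 min across 48°C-58°C were pooled, brought to 0.5% NP-40 at 4°C and cleared at 21,000xg for 90 min. The supernatant was quantified by TMTpro 16plex LC-MS/MS with channel sums equalised.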

[2] = compound: CC1=C(SC2=C1C(=N[C@H](C3=NN=C(N32)C)CC(=O)N)C4=CC=C(C=C4)Cl)C
Summary of the method: as §1

[3] = compound: CC1=C2C(=CC=C1)N=C(N(C2=O)C3=CC=CC=C3C)CN4C=NC5=C(N=CN=C54)N
Summary of the method: as §1

[4] = compound: Cc1sc2c(c1C)C(c1ccc(Cl)cc1)=N[C@@H](CC(=O)OC(C)(C)C)c1nnc(C)n1-2
Summary of the method: as §1

[5] = compound: c1ccc([C@@H]2C[C@H]2NC2CCNCC2)cc1
Summary of the method: as §1

Measured: log2 fold change

THADA (UniProt Q6YHU6)
inactive: [1] -0.028 | [2] -0.016 | [3] 0.069 | [4] 0.007 | [5] 0.028

TUBGCP2 isoform 4 (UniProt Q9BSJ2)
inactive: [1] 0.009 | [2] -0.015 | [3] 0.035 | [4] 0.018 | [5] 0.097

TRIP13 (UniProt Q15645)
inactive: [1] 0.006 | [2] 0.015 | [3] 0.018 | [4] 0.01 | [5] 0.049

THOC5 (UniProt Q13769)
inactive: [1] 0.026 | [2] 0.048 | [3] 0.016 | [4] -0.01 | [5] 0.006

THEMIS2 (UniProt Q5TEJ8)
inactive: [1] 0.046 | [2] 0 | [3] 0.019 | [4] 0.052 | [5] -0.054

UBAP2L isoform 5 (UniProt Q14157)
inactive: [1] -0.047 | [2] 0.049 | [3] -0.022 | [4] 0.029 | [5] -0.004

TMPO (UniProt P42167)
Sequence of UniProt P42167 (P42167 whole entry, looked up): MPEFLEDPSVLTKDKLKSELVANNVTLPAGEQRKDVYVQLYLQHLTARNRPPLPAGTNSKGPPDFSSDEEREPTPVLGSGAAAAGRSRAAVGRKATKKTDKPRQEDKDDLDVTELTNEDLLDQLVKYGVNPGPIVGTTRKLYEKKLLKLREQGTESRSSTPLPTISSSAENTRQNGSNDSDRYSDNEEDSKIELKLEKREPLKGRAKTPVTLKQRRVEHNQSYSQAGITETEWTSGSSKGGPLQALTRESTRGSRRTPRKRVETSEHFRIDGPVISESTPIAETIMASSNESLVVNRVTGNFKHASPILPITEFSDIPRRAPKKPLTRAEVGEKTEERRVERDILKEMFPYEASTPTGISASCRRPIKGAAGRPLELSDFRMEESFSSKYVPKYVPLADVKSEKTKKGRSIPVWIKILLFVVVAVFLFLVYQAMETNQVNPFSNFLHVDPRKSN
inactive: [1] -0.017 | [2] 0.044 | [3] -0.042 | [4] 0.042 | [5] -0.023

TUBB4B (UniProt P68371)
inactive: [1] 0.001 | [2] 0.03 | [3] 0.018 | [4] 0.042 | [5] 0.049

TRMT2A (UniProt Q8IZ69)
inactive: [1] 0.003 | [2] 0.02 | [3] 0.003 | [4] 0.02 | [5] 0.027

TCAF2 (UniProt A6NFQ2)
inactive: [1] 0.159 | [2] 0.091 | [3] 0.027 | [4] 0.007 | [5] 0.042

TPM1 (UniProt H7BYY1)
inactive: [1] -0.028 | [2] 0.017 | [3] 0.059 | [4] 0.031 | [5] 0.023

TMPO (UniProt P42166)
Sequence of UniProt P42166 (P42166 whole entry, looked up): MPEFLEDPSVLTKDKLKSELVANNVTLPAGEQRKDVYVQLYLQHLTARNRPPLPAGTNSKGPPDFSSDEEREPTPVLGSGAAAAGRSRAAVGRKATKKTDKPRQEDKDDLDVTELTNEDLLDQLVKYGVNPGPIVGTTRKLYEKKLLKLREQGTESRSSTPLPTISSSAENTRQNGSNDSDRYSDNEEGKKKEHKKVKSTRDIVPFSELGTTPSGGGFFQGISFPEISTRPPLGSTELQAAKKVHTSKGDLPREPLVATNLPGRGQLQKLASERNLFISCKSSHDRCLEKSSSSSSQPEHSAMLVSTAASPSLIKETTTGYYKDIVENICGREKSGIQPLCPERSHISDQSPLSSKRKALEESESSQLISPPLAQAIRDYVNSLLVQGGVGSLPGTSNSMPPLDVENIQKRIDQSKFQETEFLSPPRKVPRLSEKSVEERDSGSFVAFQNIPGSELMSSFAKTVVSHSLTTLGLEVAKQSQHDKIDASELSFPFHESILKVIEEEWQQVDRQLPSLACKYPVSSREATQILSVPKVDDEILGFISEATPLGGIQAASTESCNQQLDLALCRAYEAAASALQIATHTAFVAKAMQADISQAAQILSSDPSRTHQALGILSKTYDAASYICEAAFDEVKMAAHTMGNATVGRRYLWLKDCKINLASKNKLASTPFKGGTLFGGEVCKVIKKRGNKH
inactive: [1] -0.013 | [2] 0.015 | [3] 0.015 | [4] 0.011 | [5] 0.059

TTC27 (UniProt Q6P3X3)
inactive: [1] -0.039 | [2] -0.021 | [3] 0.028 | [4] -0.019 | [5] 0.032

UBTF (UniProt P17480)
inactive: [1] -0.031 | [2] 0.028 | [3] -0.012 | [4] 0.007 | [5] 0.069

TTI2 (UniProt Q6NXR4)
inactive: [1] -0.044 | [2] 0.009 | [3] 0.033 | [4] -0.035 | [5] 0.024

TELO2 (UniProt Q9Y4R8)
inactive: [1] -0.073 | [2] -0.012 | [3] -0.019 | [4] 0.056 | [5] 0.025

TUBGCP3 (UniProt Q96CW5)
inactive: [1] -0.007 | [2] -0.004 | [3] 0.011 | [4] 0.008 | [5] 0.037

TTF2 (UniProt Q9UNY4)
inactive: [1] -0.092 | [2] 0.029 | [3] 0.003 | [4] 0.127 | [5] 0.003

UBR3 isoform 4 (UniProt Q6ZT12)
Sequence of UniProt Q6ZT12 (Q6ZT12 whole entry, looked up): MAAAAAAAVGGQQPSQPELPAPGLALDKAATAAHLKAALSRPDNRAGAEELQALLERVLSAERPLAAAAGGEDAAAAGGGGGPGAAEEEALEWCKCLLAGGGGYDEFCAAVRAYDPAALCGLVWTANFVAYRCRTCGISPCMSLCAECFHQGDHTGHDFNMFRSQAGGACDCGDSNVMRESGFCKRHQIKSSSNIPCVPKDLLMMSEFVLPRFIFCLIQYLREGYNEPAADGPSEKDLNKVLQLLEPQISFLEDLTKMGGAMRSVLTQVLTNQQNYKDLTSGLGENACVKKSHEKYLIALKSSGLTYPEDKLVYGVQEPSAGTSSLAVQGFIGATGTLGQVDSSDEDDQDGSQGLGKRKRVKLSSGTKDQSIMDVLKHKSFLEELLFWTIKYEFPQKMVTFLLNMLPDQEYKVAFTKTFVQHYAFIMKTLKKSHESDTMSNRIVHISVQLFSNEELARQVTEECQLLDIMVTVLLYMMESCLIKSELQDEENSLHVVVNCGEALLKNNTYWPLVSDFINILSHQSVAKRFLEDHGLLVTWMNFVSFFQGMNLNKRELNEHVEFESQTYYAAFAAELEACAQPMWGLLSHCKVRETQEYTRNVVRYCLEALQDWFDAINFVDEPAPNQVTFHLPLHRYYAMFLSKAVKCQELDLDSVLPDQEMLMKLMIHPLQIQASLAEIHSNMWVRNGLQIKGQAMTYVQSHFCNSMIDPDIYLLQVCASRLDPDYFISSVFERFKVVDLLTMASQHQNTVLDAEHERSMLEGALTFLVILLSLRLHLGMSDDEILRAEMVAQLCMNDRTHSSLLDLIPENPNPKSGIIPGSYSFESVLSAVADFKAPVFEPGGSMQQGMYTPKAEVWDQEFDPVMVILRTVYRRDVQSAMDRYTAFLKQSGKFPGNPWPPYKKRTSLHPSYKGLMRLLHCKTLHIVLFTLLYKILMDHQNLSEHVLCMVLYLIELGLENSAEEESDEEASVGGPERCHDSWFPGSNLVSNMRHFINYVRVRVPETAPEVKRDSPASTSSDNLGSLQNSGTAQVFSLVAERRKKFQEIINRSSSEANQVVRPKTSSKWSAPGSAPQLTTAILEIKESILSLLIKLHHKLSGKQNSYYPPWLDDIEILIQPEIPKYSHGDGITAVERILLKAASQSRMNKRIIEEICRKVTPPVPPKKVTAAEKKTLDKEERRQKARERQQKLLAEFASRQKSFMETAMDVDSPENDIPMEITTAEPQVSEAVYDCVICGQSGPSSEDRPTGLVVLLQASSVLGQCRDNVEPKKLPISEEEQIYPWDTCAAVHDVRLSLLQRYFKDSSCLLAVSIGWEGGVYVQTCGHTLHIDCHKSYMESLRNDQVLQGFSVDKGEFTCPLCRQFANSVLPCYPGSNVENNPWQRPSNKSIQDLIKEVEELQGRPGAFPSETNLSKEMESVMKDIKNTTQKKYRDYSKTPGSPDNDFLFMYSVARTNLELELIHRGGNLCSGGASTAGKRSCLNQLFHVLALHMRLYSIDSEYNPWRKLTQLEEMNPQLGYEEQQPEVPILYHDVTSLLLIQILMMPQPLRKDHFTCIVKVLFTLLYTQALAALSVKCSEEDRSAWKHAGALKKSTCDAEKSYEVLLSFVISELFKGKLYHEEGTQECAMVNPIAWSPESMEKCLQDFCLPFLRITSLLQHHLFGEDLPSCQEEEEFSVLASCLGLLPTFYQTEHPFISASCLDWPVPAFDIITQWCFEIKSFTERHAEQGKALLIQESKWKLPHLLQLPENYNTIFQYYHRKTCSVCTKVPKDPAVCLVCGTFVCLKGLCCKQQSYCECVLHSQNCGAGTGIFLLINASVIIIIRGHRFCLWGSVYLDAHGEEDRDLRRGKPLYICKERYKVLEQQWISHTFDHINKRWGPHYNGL
inactive: [1] -0.027 | [2] -0.032 | [3] 0.009 | [4] -0.016 | [5] 0.076

TPM4 isoform 2 (UniProt P67936)
inactive: [1] -0.059 | [2] -0.012 | [3] 0.02 | [4] 0.053 | [5] 0.1

TPM4 (UniProt P67936)
inactive: [1] -0.003 | [2] 0.057 | [3] -0.021 | [4] -0.025 | [5] -0.04

UBR5 (UniProt O95071)
inactive: [1] -0.011 | [2] 0.012 | [3] 0.012 | [4] -0.018 | [5] 0.01

TTC37 (UniProt Q6PGP7)
inactive: [1] -0.08 | [2] 0.044 | [3] 0.16 | [4] -0.3

TMEM14C (UniProt Q9P0S9)
inactive: [1] -0.131 | [2] -0.031 | [3] 0.14 | [4] -0.015

TERF2IP (UniProt Q9NYB0)
inactive: [1] 0.023 | [2] -0.006 | [3] -0.077 | [4] -0.03 | [5] 0.116

TMEM97 (UniProt Q5BJF2)
inactive: [1] 0.048 | [2] 0.015 | [3] -0.016 | [4] -0.081 | [5] -0.153

TPST2 (UniProt O60704)
inactive: [1] -0.034 | [2] 0.021 | [3] -0.028 | [4] -0.054 | [5] -0.384

TMPO isoform 2 (UniProt P42167)
inactive: [1] 0.11 | [2] 0.088 | [3] 0.033 | [4] -0.069

TNIK (UniProt C9J338)
inactive: [1] -0.028 | [2] 0.067 | [3] 0.135 | [4] -0.225 | [5] -0.375

UBAP2L isoform 1 (UniProt Q14157)
inactive: [1] -0.101 | [2] -0.087

TCP11L1 (UniProt Q9NUJ3)
Sequence of UniProt Q9NUJ3 (Q9NUJ3 whole entry, looked up): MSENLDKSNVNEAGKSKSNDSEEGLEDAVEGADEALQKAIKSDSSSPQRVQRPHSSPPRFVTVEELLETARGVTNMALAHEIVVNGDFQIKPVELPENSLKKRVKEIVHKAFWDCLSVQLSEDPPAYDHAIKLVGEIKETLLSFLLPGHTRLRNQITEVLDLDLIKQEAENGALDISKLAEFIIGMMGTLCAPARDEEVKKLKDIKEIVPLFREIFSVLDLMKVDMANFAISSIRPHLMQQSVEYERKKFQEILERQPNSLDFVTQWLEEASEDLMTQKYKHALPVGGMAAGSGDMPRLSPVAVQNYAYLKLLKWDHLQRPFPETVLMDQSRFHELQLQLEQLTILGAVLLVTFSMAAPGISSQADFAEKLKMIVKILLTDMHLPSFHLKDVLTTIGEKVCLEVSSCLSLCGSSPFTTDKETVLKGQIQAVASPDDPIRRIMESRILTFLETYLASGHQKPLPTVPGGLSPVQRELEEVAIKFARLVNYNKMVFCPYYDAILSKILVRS
inactive: [1] -0.023 | [2] -0.031 | [3] -0.02 | [4] -0.021 | [5] -0.095

TUBE1 (UniProt Q9UJT0)
inactive: [1] -0.019 | [2] 0.003 | [3] 0.019 | [4] -0.064 | [5] 0.107

UBXN10 (UniProt Q96LJ8)
Sequence of UniProt Q96LJ8 (Q96LJ8 whole entry, looked up): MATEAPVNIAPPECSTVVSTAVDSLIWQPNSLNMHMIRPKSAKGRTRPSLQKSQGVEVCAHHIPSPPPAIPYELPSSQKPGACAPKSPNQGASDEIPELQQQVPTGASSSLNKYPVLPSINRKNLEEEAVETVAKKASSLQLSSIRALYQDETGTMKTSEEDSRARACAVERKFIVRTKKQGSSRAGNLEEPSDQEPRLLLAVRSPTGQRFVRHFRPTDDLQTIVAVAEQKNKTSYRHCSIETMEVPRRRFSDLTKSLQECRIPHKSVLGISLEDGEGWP
inactive: [1] -0.032 | [2] 0.048 | [3] 0.056 | [4] 0.095 | [5] 0.022

TFIP11 (UniProt Q9UBB9)
inactive: [1] -0.033 | [2] -0.022 | [3] 0.007 | [4] -0.002 | [5] 0.044

TNPO3 (UniProt Q9Y5L0)
inactive: [1] -0.024 | [2] 0.07 | [3] -0.003 | [4] 0.009 | [5] -0.029

TPM3 isoform 2 (UniProt P06753)
inactive: [1] -0.02 | [2] 0.01 | [3] -0.025 | [4] -0.009 | [5] 0.056

TRAPPC6A isoform 2 (UniProt O75865)
inactive: [1] 0.025 | [2] 0.046 | [3] -0.043 | [4] -0.003 | [5] 0.014

TXNIP (UniProt Q9H3M7)
inactive: [1] 0.056 | [2] 0.005 | [3] 0.029 | [4] 0.016 | [5] 0.087

TBRG4 (UniProt Q969Z0)
inactive: [1] -0.071 | [2] 0.024 | [3] 0.018 | [4] 0.052 | [5] 0.094

TUBB3 (UniProt Q13509)
inactive: [1] 0.014 | [2] -0.005 | [3] 0.008 | [4] 0.008 | [5] 0.01

TJP1 isoform 2 (UniProt Q07157)
inactive: [1] 0.048 | [2] 0.02 | [3] 0 | [4] 0.061 | [5] -0.009

TBC1D2B (UniProt Q9UPU7)
inactive: [1] -0.024 | [2] 0.139 | [3] -0.048 | [4] -0.065 | [5] -0.008

TTC4 (UniProt O95801)
inactive: [1] -0.018 | [2] -0.003 | [3] 0.001 | [4] 0.033 | [5] -0.013

UBXN2B (UniProt Q14CS0)
Sequence of UniProt Q14CS0 (Q14CS0 whole entry, looked up): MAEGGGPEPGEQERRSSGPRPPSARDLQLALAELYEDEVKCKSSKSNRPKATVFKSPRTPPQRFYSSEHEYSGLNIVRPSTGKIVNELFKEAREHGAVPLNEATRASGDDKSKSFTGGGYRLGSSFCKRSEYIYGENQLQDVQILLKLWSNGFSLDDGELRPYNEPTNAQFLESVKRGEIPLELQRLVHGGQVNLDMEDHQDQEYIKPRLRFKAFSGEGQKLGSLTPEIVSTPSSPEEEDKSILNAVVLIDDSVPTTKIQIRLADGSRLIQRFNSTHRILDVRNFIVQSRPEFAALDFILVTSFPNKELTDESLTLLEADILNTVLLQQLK
inactive: [1] 0.028 | [2] -0.03 | [3] 0.019 | [4] 0.042 | [5] 0.014

TTC38 (UniProt Q5R3I4)
inactive: [1] -0.001 | [2] 0 | [3] 0.05 | [4] 0.003 | [5] 0.126

TUBGCP5 (UniProt Q96RT8)
inactive: [1] -0.209 | [2] 0.088 | [3] 0.039 | [4] -0.093 | [5] 0.071

TGOLN2 isoform 7 (UniProt O43493)
Sequence of UniProt O43493 (O43493 whole entry, looked up): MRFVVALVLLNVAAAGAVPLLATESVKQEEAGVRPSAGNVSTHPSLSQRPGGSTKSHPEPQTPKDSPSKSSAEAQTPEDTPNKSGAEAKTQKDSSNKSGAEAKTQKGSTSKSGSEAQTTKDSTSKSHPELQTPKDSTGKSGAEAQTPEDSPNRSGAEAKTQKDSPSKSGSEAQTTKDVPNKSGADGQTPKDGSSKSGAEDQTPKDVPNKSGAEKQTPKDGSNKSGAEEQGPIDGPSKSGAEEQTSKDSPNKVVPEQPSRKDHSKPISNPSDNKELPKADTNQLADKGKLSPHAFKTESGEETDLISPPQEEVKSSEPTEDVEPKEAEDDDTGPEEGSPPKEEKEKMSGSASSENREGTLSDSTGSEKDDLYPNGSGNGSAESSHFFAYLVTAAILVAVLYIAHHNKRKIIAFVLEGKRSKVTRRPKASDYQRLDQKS
inactive: [1] 0.065 | [2] -0.029 | [3] -0.015 | [4] -0.017 | [5] -0.069

UFM1 (UniProt P61960)
inactive: [1] 0.015 | [2] -0.085 | [3] -0.103 | [4] -0.019 | [5] 0.297

TRMT12 (UniProt Q53H54)
inactive: [1] 0.104 | [2] -0.023 | [3] -0.007 | [4] -0.061 | [5] 0.076

TRIM33 isoform 2 (UniProt Q9UPN9)
inactive: [1] 0.003 | [2] 0.009 | [3] 0.022 | [4] 0.011 | [5] 0.005

TBL2 (UniProt Q9Y4P3)
inactive: [1] 0.01 | [2] 0.057 | [3] 0.033 | [4] 0.039 | [5] 0.071

TPP2 (UniProt Q5VZU9)
inactive: [1] 0.004 | [2] -0.117 | [3] 0.001 | [4] 0.034 | [5] -0.08

TTC5 (UniProt Q8N0Z6)
Sequence of UniProt Q8N0Z6 (Q8N0Z6 whole entry, looked up): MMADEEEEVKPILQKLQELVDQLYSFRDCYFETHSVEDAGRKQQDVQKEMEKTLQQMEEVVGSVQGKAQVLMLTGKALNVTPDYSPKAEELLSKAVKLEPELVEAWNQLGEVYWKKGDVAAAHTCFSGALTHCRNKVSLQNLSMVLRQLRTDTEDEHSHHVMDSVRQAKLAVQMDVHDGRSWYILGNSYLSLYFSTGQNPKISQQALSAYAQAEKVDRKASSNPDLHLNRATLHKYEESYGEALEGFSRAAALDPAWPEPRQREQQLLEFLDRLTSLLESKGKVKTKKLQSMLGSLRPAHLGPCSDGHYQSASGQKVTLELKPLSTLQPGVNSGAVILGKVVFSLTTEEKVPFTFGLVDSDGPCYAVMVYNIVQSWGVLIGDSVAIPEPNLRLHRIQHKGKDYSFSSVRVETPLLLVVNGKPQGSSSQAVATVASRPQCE
inactive: [1] -0.022 | [2] 0.009 | [3] 0.035 | [4] 0.039 | [5] 0.002

UFSP2 (UniProt Q9NUQ7)
inactive: [1] 0.059 | [2] 0 | [3] 0.057 | [4] -0.04 | [5] 0.022

— the supplement of paper PMC10849652
